37 molecules from PubChem BioAssay (EPA / NIEHS) can be followed below.

As usually defined, the AC50 is the midpoint of the concentration-response curve, whichever way the signal moves.

“And” between values parts separate entries of the source, which are not always exact repeats. Equal entries are not always repeated. The source holds several records for some structures; these can differ, active in one and inactive in another. The source made the active and inactive calls. How the source made its calls: active means hit-call score of the fitted dose curve at least 0.9, where 1 is the maximum; inactive means score below 0.9.

Read-out in the experiment: Human Leukocyte Antigen - DR isotype (HLADR), HLA-DRA (gene 3122)
Kind of experiment: BSK_BE3C_HLADR: BioMAP Diversity Plus: BE3C Assay for Human Leukocyte Antigen - DR isotype (HLADR) Biomarker Activity (AID 2283032). The following applies: primary human bronchial epithelial cells; actives raise or lower the signal. The procedure: BSK_BE3C is a cell-based, multiplexed-readout assay that uses bronchial epithelial cell, a human lung primary cell, with measurements taken at 24 hours after chemical dosing in a 96-well plate.BSK_BE3C_HLADR is an assay component measured in the BSK_BE3C assay. It measures HLA-DR antibody related to regulation of gene expression using ELISA technology.Data from the assay component BSK_BE3C_HLADR was analyzed into 1 assay endpoint. This assay endpoint, BSK_BE3C_HLADR, was analyzed with bidirectional fitting relative to DMSO as the negative control and baseline of activity. Using a type of binding reporter, gain or loss-of-signal activity can be used to understand changes in the signaling as they relate to the gene HLA-DRA. Furthermore, this assay endpoint can be referred to as a primary readout, because this assay has produced multiple assay endpoints where this one serves a signaling function. To generalize the intended target to other relatable targets, this assay endpoint is annotated to the cell adhesion molecules intended target family, where the subfamily is MHC Class II.
The levels of cell surface (or secreted, indicated by the prefix "s") biomarker endpoints were measured by ELISA. Overt cytotoxicity to cells in confluent adherent cultures (all systems other than the BT system) was assessed by measuring total protein levels using sulforhodamine B (SRB) staining in parallel cultures at the time of biomarker measurements, indicated as SRB endpoints. For proliferation assays for adherent cell types, individual cell types are cultured at sub-confluence and relative cell numbers quantified by SRB staining at time points optimized for each system (48 h: 3C and CASM3C systems; 72 h: BT and HDF3CGF systems; 96 h: SAg system). SRB was performed by staining cells with 0.1% SRB after fixation with 10% TCA and reading wells at 560 nm.Viability and proliferation of PBMC (T cells) was quantified by Alamar Blue reduction for the SAg and BT systems. For PBMC viability (referred to as PBMC Cytotoxicity within the assay endpoint names), cells were plated (75,000/well in a 96-well plate) and then chemical samples added for 1 h before addition of activators, SEB and TSST-1 (20 ng/mL final concentration each). Cells were incubated for 90 h. Then, Alamar Blue (20 uL/well) (Invitrogen, Cat DAL1100) was added for 6 h, and the plates were read with a fluorescence microplate reader at 546/580 nm (excitation/emission). For PBMC proliferation, cells were plated and activated as above but incubated for only 16 h prior to addition of Alamar Blue. Plates were read after 6 h.
For the molecule `CCNc1nc(Cl)nc(NCC)n1`, the result was inactive.

Take `COP(N)(=O)SC` (stereo not given): the AC50 is 5.27 µM (active).

For `COc1nc(NC(C)C)nc(NC(C)C)n1`, the result was inactive.

Turning to `CC1=C(C(=O)Nc2ccccc2)SCCO1`, the outcome was inactive.

With `CC(C)(C)c1ccc(CSc2cnn(C(C)(C)C)c(=O)c2Cl)cc1`, the AC50 was 7.02 µM (active).

As to `C=CCC1=C(C)C(OC(=O)C2C(C=C(C)C)C2(C)C)CC1=O` (stereo not given), the AC50 is 15.7 µM (active) and 32.3 µM (active) and 30.9 µM (active); the result was inactive.

Regarding `CCOc1cc(Oc2ccc(C(F)(F)F)cc2Cl)ccc1[N+](=O)[O-]`, the AC50 was 9.39 µM (active).

For `O=C(O)c1nc(Cl)ccc1Cl`, the outcome was inactive and the AC50 was 28.8 µM (active).

For `CN(C)C(=S)SSC(=S)N(C)C`, the AC50 was 8.69 µM (active).

Turning to `Cc1ccc(-c2c(Cl)nc(C#N)n2S(=O)(=O)N(C)C)cc1`, the AC50 was 5.94 µM (active).

For `O=C(Nc1ccccc1)Nc1ccnc(Cl)c1`, the AC50 was 34.7 µM (active).

`Cc1cc(Cl)ccc1OCC(=O)O`: the result was inactive.

Regarding `CC1COC(Cn2cncn2)(c2ccc(Oc3ccc(Cl)cc3)cc2Cl)O1` (stereo not given), the AC50 is 20 µM (active).

As for `C=CC1(C)OC(=O)N(c2cc(Cl)cc(Cl)c2)C1=O` (stereo not given), the result was inactive.

In the case of `OC(c1ccc(Cl)cc1)(c1cncnc1)c1ccccc1Cl` (stereo not given), the AC50 was 25.9 µM (active).

Take `N#CC(CCc1ccc(Cl)cc1)(Cn1cncn1)c1ccccc1` (stereo not given): the AC50 was 31.2 µM (active).

Turning to `CCOC(=O)CC(SP(=S)(OC)OC)C(=O)OCC` (stereo not given), the outcome was inactive.

In the case of `COC(=O)C=C(C)OP(=O)(OC)OC`, the outcome was inactive.

Take `COC(=O)C(C)Oc1ccc(Oc2ccc(Cl)cc2Cl)cc1` (stereo not given): the outcome was inactive; the AC50 is 9.71 µM (active) and 20 µM (active).

Consider `CO/C=C(/C(=O)OC)c1ccccc1Oc1cc(Oc2ccccc2C#N)ncn1`, for which the AC50 was 16.5 µM (active) [middle of 4 runs].

For `COC(=O)N(OC)c1ccccc1COc1ccn(-c2ccc(Cl)cc2)n1`, the AC50 was 3.97 µM (active).

As to `CCCCC(CC)COC(=O)c1ccccc1C(=O)OCC(CC)CCCC` (stereo not given), the outcome was inactive.

As for `COc1nc(C)nc(NC(=O)NS(=O)(=O)c2ccccc2Cl)n1`, the result was inactive.

Regarding `CCOC(=O)C(Cl)Cc1cc(-n2nc(C)n(C(F)F)c2=O)c(F)cc1Cl` (stereo not given), the outcome was inactive.

As to `COc1nc(C)nc(NC(=O)NS(=O)(=O)c2ccccc2CCC(F)(F)F)n1`, the result was inactive.

`Oc1ccccc1-c1ccccc1`: the outcome was inactive.

Turning to `C=CCC1=C(C)[C@@H](OC(=O)[C@@H]2[C@@H](C=C(C)C)C2(C)C)CC1=O`, the AC50 was 20 µM (active).

For the molecule `CCCCNC(=O)OCC#CI`, the AC50 is 28.8 µM (active) and 31.2 µM (active).

For `CCNc1nc(Cl)nc(NC(C)C)n1`, the outcome was inactive.

In the case of `CCCCOC(=O)c1ccccc1C(=O)OCCCC`, the outcome was inactive.

As to `C#CCOS(=O)OC1CCCCC1Oc1ccc(C(C)(C)C)cc1` (stereo not given), the AC50 is 13.8 µM (active).

As for `COc1ccc(C(c2ccc(OC)cc2)C(Cl)(Cl)Cl)cc1`, the AC50 is 17.4 µM (active).

For the molecule `CCCCNC(=O)n1c(NC(=O)OC)nc2ccccc21`, the result was inactive.

As to `N#Cc1nn(-c2c(Cl)cc(C(F)(F)F)cc2Cl)c(N)c1S(=O)C(F)(F)F` (stereo not given), the AC50 is 14.2 µM (active).

As for `Fc1ccc(Oc2ccnc3cc(Cl)cc(Cl)c23)cc1`, the AC50 is 24.3 µM (active).

For the molecule `CC(Oc1ccc(Cl)cc1Cl)C(=O)O` (stereo not given), the result was inactive.

For `N#Cc1cc(Br)c(O)c(Br)c1`, the AC50 was 11.9 µM (active).
